Where “and” joins values, the source holds several entries; their conditions need not be identical. Identical values can stand only once. Out of some 5,500 compounds screened, about 2,000 (36%) were called active. Roughly 18% stayed inconclusive and do not appear here. Cut-off read from the data, not from the text of the source: active = normalized growth mostly below about 0.91 (no sharp cut-off); inconclusive = no clear call, values can overlap the other calls; inactive = mostly above about 0.92. The list shows a part of the results.
Test: chemical genetic growth profiling, strain panel (AID 1159580);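 note: tested at 20 µM; growth read once vehicle control cultures reached saturation at 30 °C; 1 = growth at the plate median or of vehicle wells; lower values mean less growth of the strain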
Conditions: growth OD

Measured: normalized growth

Cc1cc(N)c2ccccc2[n+]1CCCCCCCCCC[n+]1c(C)cc(N)c2ccccc21
active: S. cerevisiae deletion strains, locus YJL187C, strain SWE1, stronger effect = lower value 0.066 | S. cerevisiae deletion strains, locus YJR043C, strain POL32, stronger effect = lower value 0.0703 | S. cerevisiae deletion strains, locus YJR075W, strain HOC1, stronger effect = lower value 0.0707 and 0.0679 | S. cerevisiae deletion strains, locus YKL009W, strain mrt4, stronger effect = lower value 0.107 | S. cerevisiae deletion strains, locus YKL068W, stronger effect = lower value 0.0834 | S. cerevisiae deletion strains, locus YKL085W, strain MDH1 (second series), stronger effect = lower value 0.0842 | S. cerevisiae deletion strains, locus YKL085W, strain MDH1, stronger effect = lower value 0.0842 | S. cerevisiae deletion strains, locus YKL160W, strain elf1, stronger effect = lower value 0.0728 | S. cerevisiae deletion strains, locus YKL190W, strain CNB1, stronger effect = lower value 0.0496 | S. cerevisiae deletion strains, locus YKR001C, strain vps1, stronger effect = lower value 0.0684 | S. cerevisiae deletion strains, locus YKR026C, strain gcn3, stronger effect = lower value 0.0705 | S. cerevisiae deletion strains, locus YKR091W, strain srl3, stronger effect = lower value 0.0679 | S. cerevisiae deletion strains, locus YLL001W, strain dnm1, stronger effect = lower value 0.0644 | S. cerevisiae deletion strains, locus YLL026W, stronger effect = lower value 0.0616 | S. cerevisiae deletion strains, locus YLL041C, strain sdh2, stronger effect = lower value 0.0642 | S. cerevisiae deletion strains, locus YLR027C, strain aat2, stronger effect = lower value 0.0617 | S. cerevisiae deletion strains, locus YLR039C, strain RIC1, stronger effect = lower value 0.0806 | S. cerevisiae deletion strains, locus YLR058C, strain SHM2, stronger effect = lower value 0.0484 | S. cerevisiae deletion strains, locus YLR102C, strain apc9, stronger effect = lower value 0.0687 | S. cerevisiae deletion strains, locus YLR221C, strain rsa3, stronger effect = lower value 0.0648 | S. cerevisiae deletion strains, locus YLR258W, strain gsy2, stronger effect = lower value 0.0653 | S. cerevisiae deletion strains, locus YLR262C, strain YPT6 (second series), stronger effect = lower value 0.0835 | S. cerevisiae deletion strains, locus YLR262C, strain YPT6, stronger effect = lower value 0.107 | S. cerevisiae deletion strains, locus YLR268W, strain sec22, stronger effect = lower value 0.0712 | S. cerevisiae deletion strains, locus YLR320W, strain mms22, stronger effect = lower value 0.0855 | S. cerevisiae deletion strains, locus YLR330W, strain CHS5, stronger effect = lower value 0.0547 | S. cerevisiae deletion strains, locus YLR342W, strain FKS1 (second series), stronger effect = lower value 0.0723 | S. cerevisiae deletion strains, locus YLR342W, strain FKS1, stronger effect = lower value 0.0695 | S. cerevisiae deletion strains, locus YLR357W, strain rsc2, stronger effect = lower value 0.126 | S. cerevisiae deletion strains, locus YLR370C, strain arc18, stronger effect = lower value 0.0633 | S. cerevisiae deletion strains, locus YLR371W, strain rom2, stronger effect = lower value 0.0663 | S. cerevisiae deletion strains, locus YLR384C, strain iki3, stronger effect = lower value 0.0616 | S. cerevisiae deletion strains, locus YLR418C, strain cdc73, stronger effect = lower value 0.101 | S. cerevisiae deletion strains, locus YML016C, strain PPZ1, stronger effect = lower value 0.0475 | S. cerevisiae deletion strains, locus YML032C, strain rad52, stronger effect = lower value 0.0723 | S. cerevisiae deletion strains, locus YML120C, strain ndi1, stronger effect = lower value 0.0605 | S. cerevisiae deletion strains, locus YML124C, strain tub3, stronger effect = lower value 0.0637 | S. cerevisiae deletion strains, locus YMR058W, strain fet3, stronger effect = lower value 0.0627 | S. cerevisiae deletion strains, locus YMR078C, strain ctf18, stronger effect = lower value 0.0768 | S. cerevisiae deletion strains, locus YMR125W, strain sto1, stronger effect = lower value 0.0824 | S. cerevisiae deletion strains, locus YMR129W, stronger effect = lower value 0.069 | S. cerevisiae deletion strains, locus YMR205C, strain PFK2, stronger effect = lower value 0.0906 | S. cerevisiae deletion strains, locus YMR223W, strain ubp8, stronger effect = lower value 0.0681 | S. cerevisiae deletion strains, locus YMR231W, strain pep5, stronger effect = lower value 0.0782 | S. cerevisiae deletion strains, locus YMR263W, strain SAP30, stronger effect = lower value 0.0586 | S. cerevisiae deletion strains, locus YMR307W, strain GAS1, stronger effect = lower value 0.119 and 0.0541 | S. cerevisiae deletion strains, locus YNL067W, strain RPL9B, stronger effect = lower value 0.0529 | S. cerevisiae deletion strains, locus YNL071W, strain lat1, stronger effect = lower value 0.0636 | S. cerevisiae deletion strains, locus YNL128W, strain TEP1, stronger effect = lower value 0.0667 and 0.0791 | S. cerevisiae deletion strains, locus YNL153C, strain GIM3, stronger effect = lower value 0.0526 and 0.0904 | S. cerevisiae deletion strains, locus YNL175C, strain NOP13, stronger effect = lower value 0.0762 | S. cerevisiae deletion strains, locus YNL197C, strain WHI3, stronger effect = lower value 0.0722 | S. cerevisiae deletion strains, locus YNL209W, strain ssb2, stronger effect = lower value 0.0673 | S. cerevisiae deletion strains, locus YNL224C, strain SQS1, stronger effect = lower value 0.0723 | S. cerevisiae deletion strains, locus YNL233W, strain BNI4, stronger effect = lower value 0.0625 | S. cerevisiae deletion strains, locus YNL248C, strain rpa49, stronger effect = lower value 0.0815 | S. cerevisiae deletion strains, locus YNL250W, strain rad50, stronger effect = lower value 0.136 | S. cerevisiae deletion strains, locus YNL271C, strain bni1, stronger effect = lower value 0.0837 | S. cerevisiae deletion strains, locus YNL298W, strain CLA4, stronger effect = lower value 0.0752 | S. cerevisiae deletion strains, locus YNL307C, strain MCK1, stronger effect = lower value 0.0714 | S. cerevisiae deletion strains, locus YNL322C, strain KRE1 (second series), stronger effect = lower value 0.0698 | S. cerevisiae deletion strains, locus YNL322C, strain KRE1, stronger effect = lower value 0.0558 | S. cerevisiae deletion strains, locus YNR049C, strain mso1, stronger effect = lower value 0.0605 | S. cerevisiae deletion strains, locus YNR052C, strain pop2, stronger effect = lower value 0.0672 | S. cerevisiae deletion strains, locus YOL006C, strain TOP1, stronger effect = lower value 0.11 | S. cerevisiae deletion strains, locus YOL147C, strain pex11, stronger effect = lower value 0.0611 | S. cerevisiae deletion strains, locus YOR001W, strain rrp6, stronger effect = lower value 0.0775 | S. cerevisiae deletion strains, locus YOR061W, strain CKA2, stronger effect = lower value 0.0489 | S. cerevisiae deletion strains, locus YOR069W, strain VPS5, stronger effect = lower value 0.0494 | S. cerevisiae deletion strains, locus YOR070C, strain gyp1, stronger effect = lower value 0.0633 | S. cerevisiae deletion strains, locus YOR080W, strain dia2, stronger effect = lower value 0.0687 | S. cerevisiae deletion strains, locus YOR083W, strain WHI5 (second series), stronger effect = lower value 0.081 | S. cerevisiae deletion strains, locus YOR083W, strain WHI5, stronger effect = lower value 0.0703 | S. cerevisiae deletion strains, locus YOR106W, strain vam3, stronger effect = lower value 0.065 | S. cerevisiae deletion strains, locus YOR136W, strain idh2, stronger effect = lower value 0.0784 | S. cerevisiae deletion strains, locus YOR144C, strain elg1, stronger effect = lower value 0.0641 | S. cerevisiae deletion strains, locus YOR184W, strain ser1, stronger effect = lower value 0.0725 | S. cerevisiae deletion strains, locus YOR265W, strain rbl2, stronger effect = lower value 0.0616 | S. cerevisiae deletion strains, locus YOR270C, strain vph1, stronger effect = lower value 0.0961 | S. cerevisiae deletion strains, locus YOR290C, strain snf2, stronger effect = lower value 0.0714 | S. cerevisiae deletion strains, locus YOR316C, strain cot1, stronger effect = lower value 0.066 | S. cerevisiae deletion strains, locus YPL051W, strain arl3, stronger effect = lower value 0.0687 | S. cerevisiae deletion strains, locus YPL055C, strain LGE1, stronger effect = lower value 0.0706 and 0.0896 | S. cerevisiae deletion strains, locus YPL078C, strain atp4, stronger effect = lower value 0.0678 | S. cerevisiae deletion strains, locus YPL106C, strain sse1, stronger effect = lower value 0.111 | S. cerevisiae deletion strains, locus YPL240C, strain hsp82, stronger effect = lower value 0.0603 | S. cerevisiae deletion strains, locus YPL241C, strain CIN2, stronger effect = lower value 0.0524 and 0.0485 | S. cerevisiae deletion strains, locus YPR119W, strain clb2, stronger effect = lower value 0.0709 | S. cerevisiae deletion strains, locus YPR141C, strain kar3, stronger effect = lower value 0.0821 | S. cerevisiae deletion strains, locus YPR163C, strain tif3, stronger effect = lower value 0.0791 | S. cerevisiae deletion strains, locus YPR167C, strain met16, stronger effect = lower value 0.0671 | S. cerevisiae deletion strains, strain wtn01, stronger effect = lower value 0.0664 | S. cerevisiae strains, strain wild type, stronger effect = lower value 0.0519
